According to the supplement of paper PMC8007513:
Structures can show the parent of a compound that is named as a salt. ± gives the standard error. The whole screen tested about 1,300 compounds, of which about 130 (10%) showed an effect of 50% or more. This excerpt belongs to a sample that is enriched for strong results.

Tested on: Trichoderma virens ATCC 9645
Test: growth yield (OD600) with compound + IPBC relative to untreated control; higher = less growth inhibition
Conditions: compound concentration: 100 uM, IPBC concentration: 200 ng/ml
Summary of the method: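 A biocide at 200 ng ml^−1 was co-applied to some wells, and library compounds were present in all test wells at 100 μM final. The wells held 100 μl of Trichoderma virens ATCC 9645 spores at 15,000 spores ml^−1 in potato dextrose broth, grown at 30 °C in 96-well plates, with OD600 read at 40 h and 72 h. Results are relative growth against the control without either agent, averaged across duplicate screens.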

| Compound | growth yield (40 h) | growth yield (72 h) |
| --- | --- | --- |
| OC(Cn1cncn1)(Cn1cncn1)c1ccc(F)cc1F [Fluconazole] + CCCCNC(=O)OCC#CI [3-iodo-2-propynyl butylcarbamate (IPBC)] | 57.7 ± 5.9% | 75.2 ± 8.5% |
| CC(O)(CS(=O)(=O)c1ccc(F)cc1)C(=O)Nc1ccc(C#N)c(C(F)(F)F)c1 (centres undefined) [Bicalutamide] + CCCCNC(=O)OCC#CI [3-iodo-2-propynyl butylcarbamate (IPBC)] | 94 ± 12% | 97.5 ± 6.5% |
| CNC(C)CCC=C(C)C (centres undefined) [Isometheptene mucate] + CCCCNC(=O)OCC#CI [3-iodo-2-propynyl butylcarbamate (IPBC)] | 101 ± 16% | 101 ± 8.4% |
| CO[C@H]1/C=C/O[C@@]2(C)Oc3c(C)c(O)c4c(O)c(c(/C=N/N5CCN(C)CC5)c(O)c4c3C2=O)NC(=O)/C(C)=C\C=C\[C@H](C)[C@H](O)[C@@H](C)[C@@H](O)[C@@H](C)[C@H](OC(C)=O)[C@@H]1C [Rifampicin] + CCCCNC(=O)OCC#CI [3-iodo-2-propynyl butylcarbamate (IPBC)] | 89 ± 7% | 93.8 ± 3.6% |
| C[C@]12COC(=O)C[C@@H]1CC[C@@H]1[C@@H]2CC[C@@]2(C)[C@H]1CC[C@]2(C)O [Oxandrolone] + CCCCNC(=O)OCC#CI [3-iodo-2-propynyl butylcarbamate (IPBC)] | 102.8 ± 0.79% | 101.8 ± 0.94% |
| CCOc1ccccc1OCC1CNCCO1 (centres undefined) [Viloxazine hydrochloride] + CCCCNC(=O)OCC#CI [3-iodo-2-propynyl butylcarbamate (IPBC)] | 103 ± 19% | 102 ± 14% |
| CCN1CCCC1CNC(=O)c1cc(S(N)(=O)=O)ccc1OC (centres undefined) [Sulpiride] + CCCCNC(=O)OCC#CI [3-iodo-2-propynyl butylcarbamate (IPBC)] | 86.41 ± 0.32% | 90.3 ± 0.94% |
| Cc1oncc1C(=O)Nc1ccc(C(F)(F)F)cc1 [Leflunomide] + CCCCNC(=O)OCC#CI [3-iodo-2-propynyl butylcarbamate (IPBC)] | 40.2 ± 3% | 82 ± 1.5% |
| CN[C@@H]1[C@@H](O)[C@@H](O[C@@H]2[C@@H](O)[C@H](O[C@H]3O[C@H](CN)CC[C@H]3N)[C@@H](N)C[C@H]2N)OC[C@]1(C)O.CN[C@@H]1[C@@H](O)[C@@H](O[C@@H]2[C@@H](O)[C@H](O[C@H]3O[C@H]([C@@H](C)N)CC[C@H]3N)[C@@H](N)C[C@H]2N)OC[C@]1(C)O.CN[C@@H]1[C@@H](O)[C@@H](O[C@@H]2[C@@H](O)[C@H](O[C@H]3O[C@H]([C@@H](C)NC)CC[C@H]3N)[C@@H](N)C[C@H]2N)OC[C@]1(C)O [Gentamicine sulfate] + CCCCNC(=O)OCC#CI [3-iodo-2-propynyl butylcarbamate (IPBC)] | 98.3 ± 7.5% | 101 ± 4.4% |
| COc1cc([S+](C)[O-])ccc1-c1nc2cccnc2[nH]1 (centres undefined) [Sulmazole] + CCCCNC(=O)OCC#CI [3-iodo-2-propynyl butylcarbamate (IPBC)] | 110 ± 9.8% | 107 ± 4.2% |
| CCC(C)(C)c1ccc(CC(C)CN2C[C@@H](C)O[C@@H](C)C2)cc1 (some centres undefined) [Amorolfine hydrochloride] + CCCCNC(=O)OCC#CI [3-iodo-2-propynyl butylcarbamate (IPBC)] | 3.97 ± 0.16% | 2.94 ± 0.21% |
| Nc1nc(=O)c2nc(CNc3ccc(C(=O)N[C@@H](CCC(=O)O)C(=O)O)cc3)cnc2[nH]1 [Folic acid] + CCCCNC(=O)OCC#CI [3-iodo-2-propynyl butylcarbamate (IPBC)] | 84.82 ± 0.32% | 91.03 ± 0.84% |
| CC1CCc2cc(F)cc3c(=O)c(C(=O)O)cn1c23 (centres undefined) [Flumequine] + CCCCNC(=O)OCC#CI [3-iodo-2-propynyl butylcarbamate (IPBC)] | 78.63 ± 0.16% | 97.12 ± 0.84% |
| O=P(O)(O)C(O)(Cn1ccnc1)P(=O)(O)O [Zoledronic acid hydrate] + CCCCNC(=O)OCC#CI [3-iodo-2-propynyl butylcarbamate (IPBC)] | 102 ± 6.3% | 105 ± 4.3% |
| Clc1cccc(Cl)c1NC1=NCCN1 [Clonidine hydrochloride] + CCCCNC(=O)OCC#CI [3-iodo-2-propynyl butylcarbamate (IPBC)] | 92.9 ± 5.6% | 99.2 ± 4.4% |
| C[C@@H]1[C@H](O)[C@@H](C)/C=C/C=C/C=C/C=C/C=C/C=C/C=C/[C@H](O[C@@H]2O[C@H](C)[C@@H](O)[C@H](N)[C@@H]2O)C[C@@H]2O[C@](O)(C[C@@H](O)C[C@@H](O)[C@H](O)CC[C@@H](O)C[C@@H](O)CC(=O)O[C@H]1C)C[C@H](O)[C@H]2C(=O)O [Amphotericin B] + CCCCNC(=O)OCC#CI [3-iodo-2-propynyl butylcarbamate (IPBC)] | 37.3 ± 4.6% | 92.61 ± 0.73% |
| CCN(CC)C(=O)Nc1ccc(OCC(O)CNC(C)(C)C)c(C(C)=O)c1 (centres undefined) [Celiprolol hydrochloride] + CCCCNC(=O)OCC#CI [3-iodo-2-propynyl butylcarbamate (IPBC)] | 87 ± 5.7% | 92.2 ± 3.9% |
| O=C(Cn1ccnc1[N+](=O)[O-])NCCO [Etanidazole] + CCCCNC(=O)OCC#CI [3-iodo-2-propynyl butylcarbamate (IPBC)] | 91.3 ± 3.3% | 92.2 ± 3.9% |
| COc1ccc(CCN)cc1OC [Homoveratrylamine] + CCCCNC(=O)OCC#CI [3-iodo-2-propynyl butylcarbamate (IPBC)] | 89.3 ± 5.4% | 91.1 ± 6.4% |
| CC1OC(OC2/C=C/C=C/C=C/C=C/CC/C=C/C=C/[C@H](C)[C@@H](O)[C@@H](C)[C@H](C)OC(=O)CC(O)CC(O)CC(O)CCC(O)C(O)C[C@]3(O)CC(O)C(C(=O)O)C(C2)O3)C(O)C(N)C1O (some centres undefined) [Nystatine] + CCCCNC(=O)OCC#CI [3-iodo-2-propynyl butylcarbamate (IPBC)] | 50.5 ± 2.5% | 104 ± 2.3% |
| Clc1ccccc1C(c1ccccc1)(c1ccccc1)n1ccnc1 [Clotrimazole] + CCCCNC(=O)OCC#CI [3-iodo-2-propynyl butylcarbamate (IPBC)] | 5.08 ± 0.32% | 3.46 ± 0.1% |
| C[C@@H](c1ncncc1F)[C@](O)(Cn1cncn1)c1ccc(F)cc1F [Voriconazole] + CCCCNC(=O)OCC#CI [3-iodo-2-propynyl butylcarbamate (IPBC)] | 5.24 ± 0.16% | 4.09 ± 0.1% |
